# Experimental data reported in PubChem BioAssay.
# Calls of active or inactive are those of the source.
# Tests used:
# [1] = system: PRMT1 (protein arginine N-methyltransferase 1); test: small molecules binding arginine methyltransferase PRMT1 – biochemical, small-molecule microarray, 635 nm fluorescence, primary screen (AID 1088); conditions: higher = more signal;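 note: binding of Prmt1 protein to compounds spotted on small-molecule microarray slides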
# [2] = growth effects on S. cerevisiae YJM789 – YJM789 clinical isolate, OD600, 24 h, basal, primary screen (AID 1089); conditions: higher = more signal, called active from +8 up or from −8 down;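 note: growth of clinical yeast isolate S. cerevisiae YJM 789 seeded 1000 cells per well; test concentration not given here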
# [3] = S. pombe growth modifiers, basal conditions – strain 972, OD600, 24 h, no modulator, primary screen (AID 1090);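 note: basal condition with compound alone and no growth modifier present; test concentration not given here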; conditions: S. pombe 972 growth, higher = more signal, called active from +8 up or from −8 down
# [4] = budding yeast growth modifiers under rapamycin – strain BY4716, OD600, 96 h, primary screen (AID 1091); note: test concentration not given here; conditions: S. cerevisiae BY4716 + rapamycin, higher = more signal, called active from +8 up or from −8 down
# [5] = molecular target: Torsin-1A-interacting protein 2 (Homo sapiens) (UniProt Q8NFQ8); test: small molecules binding lysate-expressed LULL1 – cell lysate, human LULL1 lysate, 635/667 nm fluorescence, primary screen (AID 1092); conditions: small-molecule microarray, hLULL1 lysate binding, 635 nm fluorescence; higher = more signal;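 note: probe is lysate of COS7 cells overexpressing human LULL1; score merges per-feature 667 nm fluorescence with signal-to-noise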
# [6] = optical density change of DRC41 E. coli – strain DRC41, OD650, 24 h, E. coli filamentation project, primary screen (AID 1093);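 note: MC1000 strain lacking acrAB efflux and sulA so SOS filamentation is blocked; test concentration not given here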; conditions: E. coli DRC41 growth, higher = more signal, called active from +8 up or from −8 down
# [7] = probe aLefty2 binding to arrayed compounds – biochemical, biotinylated probe, 635/667 nm fluorescence, primary screen (AID 1094); conditions: small-molecule microarray, higher = more signal;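 note: score merges spot fluorescence near 667 nm with spot signal-to-noise ratio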
# [8] = system: Noggin (protein binding on small-molecule microarray); test: small molecules binding Noggin protein – biochemical, 635/667 nm fluorescence, primary screen (AID 1095); conditions: 635 nm fluorescence, higher = more signal;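 note: score merges 667 nm feature fluorescence with signal to noise over triplicate slides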
# [9] = molecular target: Neurogenic locus notch homolog protein 3 (Homo sapiens) (UniProt Q9UM47); test: small molecules binding NOTCH3 protein – biochemical, 635/667 nm fluorescence, primary screen (AID 1096); conditions: small-molecule microarray, 635 nm fluorescence, higher = more signal
# [10] = probe aEGFR binding to arrayed compounds – biochemical, biotinylated probe, 635/667 nm fluorescence, primary screen (AID 1097); conditions: small-molecule microarray, higher = more signal;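 note: probe is a biotinylated anti-EGFR antibody binding compounds printed on slides; score combines fluorescence near 667 nm and signal to noise of each spot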
# [11] = system: Plasmodium falciparum Sir2 (PF13_0152, Sir2A); test: Plasmodium falciparum Sir2A binding compounds – biochemical, small-molecule microarray, 635 nm fluorescence, primary screen (AID 1098); conditions: fluorescence 635 nm, higher = more signal;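 note: score merges spot fluorescence intensity with its signal-to-noise ratio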
# [12] = probe aDKK1 binding to arrayed compounds – biochemical, biotinylated probe, 635/667 nm fluorescence, primary screen (AID 1099); conditions: small-molecule microarray, higher = more signal;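 note: score merges 667nm spot fluorescence with signal to noise across triplicate slides; reference of the scale not given here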
# [13] = probe aCHRDL2 binding to arrayed compounds – biochemical, biotinylated probe, 635/667 nm fluorescence, primary screen (AID 1100); conditions: small-molecule microarray, higher = more signal
# [14] = change in splice reporter luminescence, either direction, cell-based, HEK293, spliceosome inhibition project, primary screen (AID 1101); conditions: HEK293 splicing luciferase reporter, 24 h, higher = more signal, called active from +8 up or from −8 down;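 note: HEK293 cells carrying a splicing-competent luciferase reporter gene; test concentration not given here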
# [15] = molecular target: Fibroblast growth factor 10 (Homo sapiens) (UniProt O15520); test: compounds binding fibroblast growth factor 10 – biochemical, small-molecule microarray, 635 nm fluorescence, primary screen (AID 1102); conditions: FGF10 binding, fluorescence 635 nm, higher = more signal
# [16] = system: glycogen synthase kinase-3 (GSK3A per assay name; protocol says GSK3B); test: compounds binding glycogen synthase kinase-3 – biochemical, small-molecule microarray, 635 nm fluorescence, GSK3A, primary screen (AID 1103); conditions: fluorescence 635 nm, higher = more signal; note: the record names both GSK3A and GSK3B
# [17] = molecular target: Epidermal growth factor receptor (Homo sapiens) (UniProt P00533); test: compounds binding epidermal growth factor receptor – biochemical, small-molecule microarray, 635 nm fluorescence, primary screen (AID 1104); conditions: EGFR binding, higher = more signal;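 note: score merges 667 nm emission intensity with spot signal to noise over triplicate slides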
# [18] = molecular target: Follistatin-related protein 3 (Homo sapiens) (UniProt O95633); test: compounds binding follistatin-related protein 3 – biochemical, small-molecule microarray, 635 nm fluorescence, primary screen (AID 1105); conditions: FSTL3 binding, higher = more signal;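 note: score merges emission near 667 nm and signal to noise per printed spot across three slides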
# [19] = molecular target: Dickkopf-related protein 1 (Homo sapiens) (UniProt O94907); test: small molecules binding DKK1 protein – biochemical, small-molecule microarray, 635 nm fluorescence scan, primary screen (AID 1106); conditions: higher = more signal;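 note: score merges emission near 667 nm with signal to noise over three replicate slides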
# [20] = system: Inhibin beta A chain (activin A); test: small molecules binding activin A – biochemical, small-molecule microarray, 635 nm fluorescence scan, primary screen (AID 1107); conditions: INHBA, higher = more signal;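 note: mouse activin A protein probed at 4.33 µg/mL on printed slides; score merges bound-protein fluorescence near 667 nm with spot signal-to-noise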
# Sequence of Neurogenic locus notch homolog protein 3 (Homo sapiens) (Q9UM47 whole entry, looked up): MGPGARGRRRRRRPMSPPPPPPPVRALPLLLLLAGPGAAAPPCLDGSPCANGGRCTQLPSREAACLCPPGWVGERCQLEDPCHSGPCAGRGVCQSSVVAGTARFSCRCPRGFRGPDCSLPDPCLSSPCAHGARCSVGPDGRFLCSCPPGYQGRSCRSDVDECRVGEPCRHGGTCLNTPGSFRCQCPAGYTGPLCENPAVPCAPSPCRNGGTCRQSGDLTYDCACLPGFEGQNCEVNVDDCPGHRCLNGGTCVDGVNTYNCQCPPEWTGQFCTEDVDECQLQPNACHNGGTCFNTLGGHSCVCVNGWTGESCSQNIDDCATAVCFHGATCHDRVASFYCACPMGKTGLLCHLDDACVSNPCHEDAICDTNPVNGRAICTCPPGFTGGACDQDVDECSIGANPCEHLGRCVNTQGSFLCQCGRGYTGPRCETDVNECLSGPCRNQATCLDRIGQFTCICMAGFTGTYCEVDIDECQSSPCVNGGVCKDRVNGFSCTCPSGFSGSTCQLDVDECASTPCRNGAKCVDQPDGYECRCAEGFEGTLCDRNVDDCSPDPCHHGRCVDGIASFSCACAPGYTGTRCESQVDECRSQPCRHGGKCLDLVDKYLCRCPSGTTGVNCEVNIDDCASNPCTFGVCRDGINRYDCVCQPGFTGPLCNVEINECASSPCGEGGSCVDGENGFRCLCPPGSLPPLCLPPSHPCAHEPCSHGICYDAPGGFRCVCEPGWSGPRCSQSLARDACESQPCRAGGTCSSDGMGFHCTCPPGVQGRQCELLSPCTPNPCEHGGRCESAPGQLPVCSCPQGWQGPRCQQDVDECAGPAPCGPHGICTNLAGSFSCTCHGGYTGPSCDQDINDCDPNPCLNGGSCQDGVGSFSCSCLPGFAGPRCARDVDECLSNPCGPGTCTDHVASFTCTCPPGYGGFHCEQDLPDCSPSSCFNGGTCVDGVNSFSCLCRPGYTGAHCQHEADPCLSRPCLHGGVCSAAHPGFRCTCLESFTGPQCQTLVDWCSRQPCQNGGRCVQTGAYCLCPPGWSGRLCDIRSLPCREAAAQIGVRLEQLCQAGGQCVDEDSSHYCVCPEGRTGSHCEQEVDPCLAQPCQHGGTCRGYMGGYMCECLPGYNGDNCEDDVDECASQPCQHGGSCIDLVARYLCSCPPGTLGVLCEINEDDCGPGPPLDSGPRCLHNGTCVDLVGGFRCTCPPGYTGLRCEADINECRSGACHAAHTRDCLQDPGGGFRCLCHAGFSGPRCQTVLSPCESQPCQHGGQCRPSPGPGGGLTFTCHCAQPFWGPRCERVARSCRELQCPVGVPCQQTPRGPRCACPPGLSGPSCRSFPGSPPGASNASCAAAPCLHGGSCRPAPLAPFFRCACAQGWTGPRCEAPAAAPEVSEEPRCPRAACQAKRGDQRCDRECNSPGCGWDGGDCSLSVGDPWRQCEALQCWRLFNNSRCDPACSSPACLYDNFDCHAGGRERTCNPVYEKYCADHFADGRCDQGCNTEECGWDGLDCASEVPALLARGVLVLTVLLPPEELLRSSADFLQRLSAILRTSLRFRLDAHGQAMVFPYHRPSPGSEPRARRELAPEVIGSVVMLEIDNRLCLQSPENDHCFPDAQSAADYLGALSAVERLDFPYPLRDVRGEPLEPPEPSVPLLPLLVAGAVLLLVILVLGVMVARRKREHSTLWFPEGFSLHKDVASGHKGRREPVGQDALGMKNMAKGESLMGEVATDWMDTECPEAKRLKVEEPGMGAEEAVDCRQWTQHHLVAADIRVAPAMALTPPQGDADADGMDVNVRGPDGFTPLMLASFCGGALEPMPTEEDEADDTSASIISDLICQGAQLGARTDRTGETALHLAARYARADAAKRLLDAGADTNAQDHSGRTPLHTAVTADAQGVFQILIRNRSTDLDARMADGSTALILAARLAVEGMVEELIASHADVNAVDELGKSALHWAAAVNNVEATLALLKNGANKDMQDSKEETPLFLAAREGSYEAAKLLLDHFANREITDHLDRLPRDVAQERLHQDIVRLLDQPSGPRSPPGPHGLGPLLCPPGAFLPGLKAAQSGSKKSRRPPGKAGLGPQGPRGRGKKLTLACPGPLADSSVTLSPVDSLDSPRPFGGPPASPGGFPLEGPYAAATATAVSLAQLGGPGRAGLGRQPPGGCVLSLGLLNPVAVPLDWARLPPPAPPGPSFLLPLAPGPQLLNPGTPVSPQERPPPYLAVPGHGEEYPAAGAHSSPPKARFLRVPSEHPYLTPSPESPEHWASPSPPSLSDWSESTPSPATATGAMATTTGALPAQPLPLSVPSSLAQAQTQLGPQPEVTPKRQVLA
# Sequence of Fibroblast growth factor 10 (Homo sapiens) (O15520 whole entry, looked up): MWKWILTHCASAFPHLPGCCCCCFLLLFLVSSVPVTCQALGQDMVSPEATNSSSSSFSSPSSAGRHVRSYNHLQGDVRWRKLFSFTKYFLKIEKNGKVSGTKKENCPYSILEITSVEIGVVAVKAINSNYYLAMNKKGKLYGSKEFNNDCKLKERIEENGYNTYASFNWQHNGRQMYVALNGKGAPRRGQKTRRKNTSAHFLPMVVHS
# Sequence of Dickkopf-related protein 1 (Homo sapiens) (O94907 whole entry, looked up): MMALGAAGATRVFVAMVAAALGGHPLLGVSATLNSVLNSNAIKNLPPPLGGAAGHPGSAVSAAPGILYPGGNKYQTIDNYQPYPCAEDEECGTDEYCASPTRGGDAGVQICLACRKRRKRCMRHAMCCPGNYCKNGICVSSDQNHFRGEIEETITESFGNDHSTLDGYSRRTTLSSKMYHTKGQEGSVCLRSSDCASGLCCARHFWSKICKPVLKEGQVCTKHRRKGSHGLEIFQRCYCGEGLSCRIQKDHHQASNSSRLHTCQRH
# Sequence of Epidermal growth factor receptor (Homo sapiens) (P00533 whole entry, looked up): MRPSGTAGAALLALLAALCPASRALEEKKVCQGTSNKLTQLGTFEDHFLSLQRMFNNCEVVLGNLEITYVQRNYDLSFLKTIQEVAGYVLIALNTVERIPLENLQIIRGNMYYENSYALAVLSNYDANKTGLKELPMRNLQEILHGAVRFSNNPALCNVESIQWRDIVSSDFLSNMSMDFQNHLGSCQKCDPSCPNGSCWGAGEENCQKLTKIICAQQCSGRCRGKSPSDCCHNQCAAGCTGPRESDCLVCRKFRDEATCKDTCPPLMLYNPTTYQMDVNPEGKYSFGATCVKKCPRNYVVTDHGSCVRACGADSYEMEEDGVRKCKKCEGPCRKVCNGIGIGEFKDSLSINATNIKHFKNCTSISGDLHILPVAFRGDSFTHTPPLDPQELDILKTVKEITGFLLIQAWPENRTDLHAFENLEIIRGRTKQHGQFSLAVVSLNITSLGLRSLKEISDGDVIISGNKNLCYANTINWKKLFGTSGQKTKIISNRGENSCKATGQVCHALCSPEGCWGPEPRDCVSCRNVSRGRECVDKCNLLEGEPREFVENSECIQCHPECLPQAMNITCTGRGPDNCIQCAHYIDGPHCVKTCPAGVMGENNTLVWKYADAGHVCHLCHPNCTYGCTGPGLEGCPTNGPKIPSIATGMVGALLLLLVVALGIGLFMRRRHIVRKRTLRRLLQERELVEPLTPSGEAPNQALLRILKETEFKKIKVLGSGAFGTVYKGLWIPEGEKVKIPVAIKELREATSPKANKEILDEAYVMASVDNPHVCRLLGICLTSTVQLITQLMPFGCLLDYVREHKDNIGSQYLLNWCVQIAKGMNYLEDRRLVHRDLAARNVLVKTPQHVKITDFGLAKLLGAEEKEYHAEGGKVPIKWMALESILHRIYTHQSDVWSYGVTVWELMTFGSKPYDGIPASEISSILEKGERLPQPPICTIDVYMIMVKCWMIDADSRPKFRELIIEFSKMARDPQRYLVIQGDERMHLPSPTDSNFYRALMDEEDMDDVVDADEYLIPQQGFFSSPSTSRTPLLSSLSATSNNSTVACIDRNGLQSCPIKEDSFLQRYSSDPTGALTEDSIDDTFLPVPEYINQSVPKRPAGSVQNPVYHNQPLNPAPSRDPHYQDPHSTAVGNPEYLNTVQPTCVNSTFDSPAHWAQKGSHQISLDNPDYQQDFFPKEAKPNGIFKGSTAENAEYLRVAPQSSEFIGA
# Sequence of Torsin-1A-interacting protein 2 (Homo sapiens) (Q8NFQ8 whole entry, looked up): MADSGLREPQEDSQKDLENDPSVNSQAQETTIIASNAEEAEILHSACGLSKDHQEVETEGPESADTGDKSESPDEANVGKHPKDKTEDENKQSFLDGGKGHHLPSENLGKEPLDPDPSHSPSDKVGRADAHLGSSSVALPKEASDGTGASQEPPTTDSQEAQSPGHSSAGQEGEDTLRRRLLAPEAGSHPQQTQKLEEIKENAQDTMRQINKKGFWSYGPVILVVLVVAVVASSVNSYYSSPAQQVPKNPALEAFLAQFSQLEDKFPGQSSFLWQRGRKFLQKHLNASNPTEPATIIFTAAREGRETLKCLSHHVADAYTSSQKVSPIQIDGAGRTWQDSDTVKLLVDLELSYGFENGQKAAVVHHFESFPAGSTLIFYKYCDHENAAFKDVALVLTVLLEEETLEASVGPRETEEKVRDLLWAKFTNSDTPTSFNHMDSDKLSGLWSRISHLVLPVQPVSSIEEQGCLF
# Sequence of Follistatin-related protein 3 (Homo sapiens) (O95633 whole entry, looked up): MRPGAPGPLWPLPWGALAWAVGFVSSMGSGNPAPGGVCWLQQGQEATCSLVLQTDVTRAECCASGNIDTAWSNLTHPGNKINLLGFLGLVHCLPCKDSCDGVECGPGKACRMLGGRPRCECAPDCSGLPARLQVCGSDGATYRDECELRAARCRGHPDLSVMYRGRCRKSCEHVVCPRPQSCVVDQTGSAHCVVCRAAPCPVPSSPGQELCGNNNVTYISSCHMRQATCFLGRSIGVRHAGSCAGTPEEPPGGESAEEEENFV
SMILES,composite z-score [1],z-score [2],z-score [3],z-score [4],composite z-score [5],z-score [6],composite z-score [7],composite z-score [8],composite z-score [9],composite z-score [10],composite z-score [11],composite z-score [12],composite z-score [13],z-score [14],composite z-score [15],composite z-score [16],composite z-score [17],composite z-score [18],composite z-score [19],composite z-score [20]
COc1ccc(O[C@@H]2[C@H](O)CO[C@H]2C=Cc2ccccc2)cc1,0.619,-2.63 (inactive),-3.17 (inactive),-0.856 (inactive),0.108,0.473 (inactive),-0.214,0.146,-0.167,-0.148,0.1,-0.274,-0.379,-0.878 (inactive),0.0279,-0.0395,-0.033,-0.267,-0.275,0.799
CCOC(=O)NN=C1C[C@@H](O)[C@@H](O)[C@@H]2[C@@H]3C(=O)N(Cc4ccccc4)C(=O)[C@@H]3CC[C@H]12,-0.278,-0.907 (inactive),-0.524 (inactive),-1.33 (inactive),-0.308,-0.127 (inactive),-0.138,0.0448,-0.0518,-0.0387,0.245,-0.259,-0.301,-1.14 (inactive),-0.0919,-0.435,0.242,0.0487,0.615,-0.0924
O=C1[C@H]2[C@H]3[C@H](O)[C@H](O)CC(=NOC[C@@H](O)COCc4ccco4)[C@H]3CC[C@H]2C(=O)N1c1ccc(F)cc1F,-0.012,-3.68 (inactive),-1.99 (inactive),-1.97 (inactive),-0.701,-1.13 (inactive),-0.469,-0.349,-0.927,-0.165,-0.295,0.0973,-0.901,-2.86 (inactive),-0.921,0.0894,-0.553,-0.529,-0.301,-0.413
CCOC(=O)[C@H](CC(C)C)NC(=O)CCC1CC(OC(=O)NCc2ccc3c(c2)OCO3)CC2(CCCC(COC(=O)NCCCN3CCCC3=O)O2)O1 (stereo not given in full),1.49,-0.0618 (inactive),0.162 (inactive),-0.474 (inactive),1.94,0.485 (inactive),-0.166,1.36,1.04,-0.0271,0.929,-0.0602,-0.568,-0.719 (inactive),0.783,0.805,0.414,0.734,0.509,-0.0813
CC(CCN1CCc2nc(-c3ccccc3)c(-c3ccccc3)cc2C1)=NOC[C@@H](O)COCc1ccco1,0.651,-0.544 (inactive),-1.45 (inactive),-3.75 (inactive),0.0955,0.845 (inactive),-0.176,0.806,0.481,-0.083,0.752,-0.131,-0.614,0.0302 (inactive),0.52,0.814,0.377,0.776,1.08,1.48
CCOC(=O)[C@H](Cc1ccccc1)NC(=O)OC1CC(CCC2CC(CC)=NO2)OC2(CCCC(COC(=O)NCCC(C)C)O2)C1 (stereo not given in full),1.19,-0.764 (inactive),0.595 (inactive),0.344 (inactive),1.44,1.11 (inactive),-0.147,0.322,-0.0258,-0.0721,0.328,-0.246,-0.264,0.667 (inactive),0.848,0.207,0.0954,-0.127,0.0585,-0.415
COC(=O)[C@H](C)NC(=O)CCC1CC(OC(=O)NCc2ccc3c(c2)OCO3)CC2(CCCC(COC(=O)NCC3CCCCC3)O2)O1 (stereo not given in full),1.46,0.147 (inactive),0.803 (inactive),1.45 (inactive),2.28,-0.0678 (inactive),-0.0576,1.1,1.1,-0.0139,0.74,-0.21,-0.647,0.507 (inactive),1.29,0.98,0.621,1.07,0.822,-0.144
CCOC(=O)[C@H](Cc1ccccc1)NC(=O)CCC1CC(OC(=O)NCc2cccc3ccccc23)CC2(CCCC(COC(=O)NCC(c3ccccc3)c3ccccc3)O2)O1 (stereo not given in full),1.5,-0.803 (inactive),-0.463 (inactive),-1.07 (inactive),1.17,-1.09 (inactive),-0.147,0.504,0.851,0.0117,0.812,0.127,-0.464,-1.21 (inactive),0.684,0.588,0.356,0.501,0.37,0.0413
CCOC(=O)[C@H](CC(C)C)NC(=O)CCC1CC(OC(=O)NCCc2ccc(F)cc2)CC2(CCCC(COC(=O)NCCc3ccc(Cl)cc3)O2)O1 (stereo not given in full),1.26,-0.623 (inactive),0.485 (inactive),-0.518 (inactive),1.97,-0.296 (inactive),-0.0021,0.948,0.773,-0.123,0.654,-0.26,-0.681,0.0483 (inactive),0.675,0.46,0.517,0.79,0.483,-1.71
O=C1[C@H]2[C@H]3[C@H](O)[C@H](O)CC(=NOC[C@@H](O)COCc4ccco4)[C@@H]3CC[C@H]2C(=O)N1C[C@@H]1CCCO1,1.37,0.715 (inactive),1.01 (inactive),0.714 (inactive),-0.239,1.05 (inactive),-0.0732,0.997,0.395,-0.344,0.396,-0.549,-1.2,-0.134 (inactive),0.204,1.24,1.14,1.49,1.51,1.22
